Reference: the supplement of paper PMC10849652
About 8,800 targets were measured; listed, in parts, are those with a hit and a random draw of the rest. About 0.5% of all pairs of compound and target were hits. Values without a mark were called inactive.

Columns and labels:
Test in all cases: log2 fold change, soluble protein after heating vs DMSO (PISA); higher = thermal stabilisation; K562 lysate, 10 uM; active = over 0.2 and 3.5 SD of the protein, either way, in both replicates (recomputed)
ibrutinib = compound: C=CC(=O)N1CCC[C@@H](n2nc(-c3ccc(Oc4ccccc4)cc3)c3c(N)ncnc32)C1 [ibrutinib]
Procedure, shortened: (§1)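 K562 pellets were dounce-homogenised in PBS pH 7.4 containing 1 mM MgCl2, and the crude extract, at 1 mg/mL protein, was exposed to 10 μM compound for 30 min. Aliquots were heated for 3 min across 48°C-58°C, pooled, brought to 0.5% NP-40 at 4°C and spun at 21,000xg for 90 min, with the supernatant taken as soluble protein. TMTpro 16plex LC-MS/MS with equalised channel sums quantified that protein. Values are log-two fold changes in thermal stability relative to solvent controls, taken from duplicates.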

[1] = compound: CC(=O)c1cnc2ccc(-c3cc(Cl)c(O)c(Cl)c3)nc2c1N[C@H]1CC[C@H](CN(C)C)CC1
Procedure, shortened: as §1

ralimetinib = compound: CC(C)(C)Cn1c(N)nc2ccc(-c3[nH]c(C(C)(C)C)nc3-c3ccc(F)cc3)nc21 [ralimetinib]
Procedure, shortened: as §1

[2] = compound: CC(C)(O)CC(=O)NCCn1ccc2ncnc(Nc3ccc(Oc4cccc(C(F)(F)F)c4)c(Cl)c3)c21
Procedure, shortened: as §1

[3] = compound: CC1=C(C(CC(=O)N1)C2=CC=C(C=C2)C(F)(F)F)C(=O)NC3=C(C=C4C(=C3)C=NN4)F
Procedure, shortened: as §1

[4] = compound: CC1=C(C2=C(C=C1)C(=O)C3=CC=CC=C3N2CCCN)C
Procedure, shortened: as §1

[5] = compound: CC1=C(C=C(C=C1)NC(=O)C2=CC(=CC=C2)C(C)(C)C#N)NC3=CC4=C(C=C3)N=CN(C4=O)C
Procedure, shortened: as §1

[6] = compound: CC1=C(C=C(C=C1)NC(=O)C2=CC(=CC=C2)N(C)C)NC(=O)C3=CC=C(C=C3)O
Procedure, shortened: as §1

[7] = compound: CC1=CC=C(C=C1)SC2=C3C=C(SC3=CN=C2)C(=O)N
Procedure, shortened: as §1

vemurafenib = compound: CCCS(=O)(=O)Nc1ccc(F)c(C(=O)c2c[nH]c3ncc(-c4ccc(Cl)cc4)cc23)c1F [vemurafenib]
Procedure, shortened: as §1

[8] = compound: CCCS(=O)(=O)Nc1ccc(F)c(C(=O)c2c[nH]c3ncc(Cl)cc23)c1F
Procedure, shortened: as §1

barasertib = compound: CCN(CCCOc1ccc2c(Nc3cc(CC(=O)Nc4cccc(F)c4)[nH]n3)ncnc2c1)CCOP(=O)(O)O [barasertib]
Procedure, shortened: as §1

[9] = compound: CC[C@@H]1C(=O)N(C)c2cnc(Nc3ccc(C(=O)NC4CCN(C)CC4)cc3OC)nc2N1C1CCCC1
Procedure, shortened: as §1

volasertib = compound: CC[C@@H]1C(=O)N(C)c2cnc(Nc3ccc(C(=O)N[C@H]4CC[C@H](N5CCN(CC6CC6)CC5)CC4)cc3OC)nc2N1C(C)C [volasertib]
Procedure, shortened: as §1

[10] = compound: CCn1c(C(=O)N(C2CC2)C2CC2)cc2c3c(ncn3C)c(Nc3cc(C)n(C)n3)nc21
Procedure, shortened: as §1

[11] = compound: CCn1cc(-c2ccnc3[nH]c(-c4cccc(CN(C)C)c4)cc23)c(-c2ccc(NC(=O)N(C)C)cc2)n1
Procedure, shortened: as §1

[12] = compound: CN1CCC(CNc2ccc3ncc(-c4cccc(OC(F)(F)F)c4)n3n2)CC1
Procedure, shortened: as §1

saracatinib = compound: CN1CCN(CCOc2cc(OC3CCOCC3)c3c(Nc4c(Cl)ccc5c4OCO5)ncnc3c2)CC1 [saracatinib]
Procedure, shortened: as §1

sotrastaurin = compound: CN1CCN(c2nc(C3=C(c4c[nH]c5ccccc45)C(=O)NC3=O)c3ccccc3n2)CC1 [sotrastaurin]
Procedure, shortened: as §1

[13] = compound: CC(C)C1=C2N=C(C=C(N2N=C1)NCC3=CC=CC=C3)NCCCCCCN
Procedure, shortened: as §1

UniProt Q8TE73, sequence (Q8TE73 whole entry, looked up): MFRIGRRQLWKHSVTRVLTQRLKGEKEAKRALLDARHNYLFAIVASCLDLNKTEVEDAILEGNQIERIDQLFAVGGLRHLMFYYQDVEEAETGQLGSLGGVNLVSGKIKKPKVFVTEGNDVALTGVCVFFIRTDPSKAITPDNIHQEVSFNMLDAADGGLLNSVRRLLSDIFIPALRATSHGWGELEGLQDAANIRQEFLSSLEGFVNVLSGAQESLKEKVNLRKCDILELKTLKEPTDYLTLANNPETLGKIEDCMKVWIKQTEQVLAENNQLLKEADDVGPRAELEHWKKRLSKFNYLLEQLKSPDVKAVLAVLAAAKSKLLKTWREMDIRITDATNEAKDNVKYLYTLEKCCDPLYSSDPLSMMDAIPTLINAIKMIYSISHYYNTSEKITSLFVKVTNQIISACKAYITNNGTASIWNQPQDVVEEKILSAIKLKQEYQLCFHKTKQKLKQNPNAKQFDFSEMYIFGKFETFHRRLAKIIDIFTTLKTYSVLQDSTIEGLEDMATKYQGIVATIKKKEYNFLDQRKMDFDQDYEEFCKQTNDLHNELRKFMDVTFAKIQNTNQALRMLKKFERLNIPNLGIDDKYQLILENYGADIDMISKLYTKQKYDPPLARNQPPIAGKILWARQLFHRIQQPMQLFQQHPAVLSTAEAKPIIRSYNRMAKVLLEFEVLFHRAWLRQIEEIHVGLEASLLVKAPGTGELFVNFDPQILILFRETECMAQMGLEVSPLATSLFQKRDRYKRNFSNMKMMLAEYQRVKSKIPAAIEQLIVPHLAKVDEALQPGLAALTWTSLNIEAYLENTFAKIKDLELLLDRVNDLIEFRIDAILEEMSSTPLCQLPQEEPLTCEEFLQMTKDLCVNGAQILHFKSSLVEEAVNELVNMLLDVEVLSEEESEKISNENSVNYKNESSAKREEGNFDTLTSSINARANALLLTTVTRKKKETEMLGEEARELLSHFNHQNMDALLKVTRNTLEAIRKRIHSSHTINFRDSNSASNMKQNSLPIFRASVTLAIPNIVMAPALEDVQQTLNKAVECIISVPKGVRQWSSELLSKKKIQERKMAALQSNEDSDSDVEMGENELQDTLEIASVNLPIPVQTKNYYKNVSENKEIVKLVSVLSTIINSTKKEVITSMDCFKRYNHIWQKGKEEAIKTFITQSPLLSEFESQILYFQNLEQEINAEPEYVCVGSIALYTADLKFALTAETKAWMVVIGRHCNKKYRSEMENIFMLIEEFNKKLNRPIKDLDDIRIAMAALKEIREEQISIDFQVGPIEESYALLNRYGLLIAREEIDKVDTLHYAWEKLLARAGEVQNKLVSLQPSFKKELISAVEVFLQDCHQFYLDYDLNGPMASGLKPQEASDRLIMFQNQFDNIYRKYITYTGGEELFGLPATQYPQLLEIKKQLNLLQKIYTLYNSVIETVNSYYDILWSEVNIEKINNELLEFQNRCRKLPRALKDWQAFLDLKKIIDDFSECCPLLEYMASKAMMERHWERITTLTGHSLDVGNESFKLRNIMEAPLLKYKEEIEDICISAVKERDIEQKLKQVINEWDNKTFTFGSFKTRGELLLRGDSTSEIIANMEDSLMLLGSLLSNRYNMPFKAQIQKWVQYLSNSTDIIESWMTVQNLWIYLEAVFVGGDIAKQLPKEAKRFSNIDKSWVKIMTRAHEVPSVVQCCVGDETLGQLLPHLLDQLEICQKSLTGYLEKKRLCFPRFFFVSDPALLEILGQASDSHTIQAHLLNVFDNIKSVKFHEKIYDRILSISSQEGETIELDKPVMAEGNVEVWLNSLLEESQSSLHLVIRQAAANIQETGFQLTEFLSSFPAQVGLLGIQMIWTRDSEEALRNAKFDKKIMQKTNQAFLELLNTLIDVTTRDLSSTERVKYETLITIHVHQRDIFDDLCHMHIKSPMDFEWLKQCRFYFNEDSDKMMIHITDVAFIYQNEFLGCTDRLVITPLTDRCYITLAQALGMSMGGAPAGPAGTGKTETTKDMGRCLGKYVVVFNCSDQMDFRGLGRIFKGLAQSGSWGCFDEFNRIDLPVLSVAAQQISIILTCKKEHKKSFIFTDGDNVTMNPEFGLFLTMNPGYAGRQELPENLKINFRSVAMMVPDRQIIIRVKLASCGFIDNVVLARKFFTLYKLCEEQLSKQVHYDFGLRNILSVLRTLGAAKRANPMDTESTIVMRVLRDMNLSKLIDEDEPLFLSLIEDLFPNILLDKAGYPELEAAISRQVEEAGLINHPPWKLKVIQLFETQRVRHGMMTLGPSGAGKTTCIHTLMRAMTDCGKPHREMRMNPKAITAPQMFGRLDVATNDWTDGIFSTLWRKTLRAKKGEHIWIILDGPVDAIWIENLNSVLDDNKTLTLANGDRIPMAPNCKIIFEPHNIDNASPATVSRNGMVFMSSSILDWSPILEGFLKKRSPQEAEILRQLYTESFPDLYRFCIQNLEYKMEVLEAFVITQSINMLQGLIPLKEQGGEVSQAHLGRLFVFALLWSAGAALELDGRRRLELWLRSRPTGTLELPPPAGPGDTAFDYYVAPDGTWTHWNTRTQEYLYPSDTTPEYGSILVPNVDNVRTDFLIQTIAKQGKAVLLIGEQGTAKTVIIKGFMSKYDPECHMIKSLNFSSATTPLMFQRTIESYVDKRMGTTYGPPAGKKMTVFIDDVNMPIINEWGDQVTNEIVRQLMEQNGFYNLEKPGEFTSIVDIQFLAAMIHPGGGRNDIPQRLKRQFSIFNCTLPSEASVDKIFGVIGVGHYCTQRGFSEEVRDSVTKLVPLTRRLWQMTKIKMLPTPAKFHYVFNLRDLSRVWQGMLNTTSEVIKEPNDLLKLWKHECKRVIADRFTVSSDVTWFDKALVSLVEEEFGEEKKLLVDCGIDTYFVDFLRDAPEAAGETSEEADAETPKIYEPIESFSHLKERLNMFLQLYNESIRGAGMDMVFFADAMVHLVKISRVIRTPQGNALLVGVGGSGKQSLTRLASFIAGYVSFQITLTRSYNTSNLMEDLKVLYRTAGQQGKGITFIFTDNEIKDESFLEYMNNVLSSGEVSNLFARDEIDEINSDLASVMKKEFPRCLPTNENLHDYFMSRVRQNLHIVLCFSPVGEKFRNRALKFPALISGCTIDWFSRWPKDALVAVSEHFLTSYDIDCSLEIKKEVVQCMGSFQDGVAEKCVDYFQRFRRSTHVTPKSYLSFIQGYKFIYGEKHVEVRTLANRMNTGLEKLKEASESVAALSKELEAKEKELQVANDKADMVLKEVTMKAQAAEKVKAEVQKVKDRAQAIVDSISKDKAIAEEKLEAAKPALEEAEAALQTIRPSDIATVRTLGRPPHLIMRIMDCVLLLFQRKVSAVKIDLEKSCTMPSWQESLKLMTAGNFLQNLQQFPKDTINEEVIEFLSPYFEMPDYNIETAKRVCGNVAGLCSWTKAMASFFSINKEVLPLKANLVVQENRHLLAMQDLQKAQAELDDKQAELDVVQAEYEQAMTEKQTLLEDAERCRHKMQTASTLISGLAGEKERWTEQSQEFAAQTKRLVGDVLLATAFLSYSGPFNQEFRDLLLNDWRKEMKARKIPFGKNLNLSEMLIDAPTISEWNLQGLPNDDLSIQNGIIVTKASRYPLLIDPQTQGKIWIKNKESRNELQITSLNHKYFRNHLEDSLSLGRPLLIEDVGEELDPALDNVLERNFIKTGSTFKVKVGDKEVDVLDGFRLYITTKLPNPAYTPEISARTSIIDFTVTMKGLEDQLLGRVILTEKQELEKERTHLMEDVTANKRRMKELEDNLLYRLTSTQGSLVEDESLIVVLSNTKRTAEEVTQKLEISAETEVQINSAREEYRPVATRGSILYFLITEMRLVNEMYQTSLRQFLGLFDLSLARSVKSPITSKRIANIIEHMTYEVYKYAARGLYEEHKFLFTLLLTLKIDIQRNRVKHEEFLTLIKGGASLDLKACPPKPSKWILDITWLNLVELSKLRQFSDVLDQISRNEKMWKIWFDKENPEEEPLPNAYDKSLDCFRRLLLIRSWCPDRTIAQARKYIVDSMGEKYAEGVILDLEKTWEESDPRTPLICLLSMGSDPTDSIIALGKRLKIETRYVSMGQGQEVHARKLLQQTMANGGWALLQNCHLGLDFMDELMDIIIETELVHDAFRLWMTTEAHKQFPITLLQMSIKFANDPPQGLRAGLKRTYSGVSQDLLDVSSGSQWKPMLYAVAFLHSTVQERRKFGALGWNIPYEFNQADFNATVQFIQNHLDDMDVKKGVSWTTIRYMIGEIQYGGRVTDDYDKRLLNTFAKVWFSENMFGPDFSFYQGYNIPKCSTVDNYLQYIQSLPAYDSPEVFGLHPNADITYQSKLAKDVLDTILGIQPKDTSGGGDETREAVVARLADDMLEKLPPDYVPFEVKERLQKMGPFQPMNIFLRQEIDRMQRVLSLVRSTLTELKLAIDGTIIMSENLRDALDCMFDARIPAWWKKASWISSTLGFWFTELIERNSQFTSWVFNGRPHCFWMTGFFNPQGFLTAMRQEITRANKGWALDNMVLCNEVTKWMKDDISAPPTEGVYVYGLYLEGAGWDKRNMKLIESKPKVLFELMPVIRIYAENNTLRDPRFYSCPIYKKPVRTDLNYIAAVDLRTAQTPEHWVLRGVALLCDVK
UniProt Q9H3Z4, sequence (Q9H3Z4 whole entry, looked up): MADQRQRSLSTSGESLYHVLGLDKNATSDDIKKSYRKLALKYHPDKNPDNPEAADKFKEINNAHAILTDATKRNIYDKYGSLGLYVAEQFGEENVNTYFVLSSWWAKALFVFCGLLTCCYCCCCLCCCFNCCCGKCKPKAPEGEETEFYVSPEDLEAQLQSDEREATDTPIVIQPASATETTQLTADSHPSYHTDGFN
UniProt O15247, sequence (O15247 whole entry, looked up): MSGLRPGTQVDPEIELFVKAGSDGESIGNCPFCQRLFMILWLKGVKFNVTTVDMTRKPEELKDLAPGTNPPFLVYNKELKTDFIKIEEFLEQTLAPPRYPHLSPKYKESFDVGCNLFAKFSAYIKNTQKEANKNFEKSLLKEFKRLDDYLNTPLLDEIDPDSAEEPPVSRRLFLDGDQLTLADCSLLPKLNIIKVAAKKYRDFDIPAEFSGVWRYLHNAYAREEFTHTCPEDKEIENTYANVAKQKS

Target | log2 fold change (ibrutinib) | log2 fold change [1] | log2 fold change (ralimetinib) | log2 fold change [2] | log2 fold change [3] | log2 fold change [4] | log2 fold change [5] | log2 fold change [6] | log2 fold change [7] | log2 fold change (vemurafenib) | log2 fold change [8] | log2 fold change (barasertib) | log2 fold change [9] | log2 fold change (volasertib) | log2 fold change [10] | log2 fold change [11] | log2 fold change [12] | log2 fold change (saracatinib) | log2 fold change (sotrastaurin) | log2 fold change [13]
CINP isoform 3 (UniProt Q9BW66) | 0 | -0.012 | 0.047 | -0.051 | 0.072 | -0.168 | 0.039 | 0.009 | -0.005 | -0.071 | 0.01 | 0.052 | 0.098 | -0.05 | -0.033 | -0.331 | 0.189 | 0.047 | 0.014 | –
DNAH5 (UniProt Q8TE73) | -0.064 | -0.009 | -0.045 | -0.138 | 0.062 | 0.014 | – | 0.019 | 0.086 | 0.007 | 0.074 | 0.006 | – | 0.02 | -0.035 | -0.481 (active) | 0.122 | 0.007 | – | 0.076
DDB2 (UniProt Q92466) | 0.075 | -0.016 | 0.009 | -0.033 | 0.091 | -0.003 | 0.009 | 0 | 0.01 | -0.073 | 0.001 | 0.025 | 0.015 | -0.003 | 0 | 0.006 | 0.019 | -0.022 | 0.075 | -0.007
DBF4 (UniProt Q9UBU7) | -0.06 | – | -0.048 | -0.017 | -0.062 | -0.058 | -0.012 | -0.042 | – | 0.001 | – | 0.054 | -0.015 | – | 0.001 | -0.003 | -0.245 | 0.001 | -0.004 | -0.01
CNOT4 isoform 9 (UniProt O95628) | 0.052 | -0.019 | 0.043 | -0.084 | – | 0.032 | -0.138 | -0.02 | 0.013 | 0.027 | 0.014 | -0.195 | 0.028 | -0.03 | 0.015 | -1.23 (active) | 0.22 | 0.1 | 0.075 | -0.003
DLGAP5 isoform 3 (UniProt Q15398) | -0.076 | – | – | – | – | 0.233 | – | – | – | – | – | 0.281 | – | – | – | -0.165 | -0.03 | 0.165 | – | –
DNAJC5 (UniProt Q9H3Z4) | -0.029 | -0.072 | -0.013 | -0.043 | 0.06 | -0.008 | 0.048 | -0.036 | -0.116 | 0.001 | -0.02 | 0.008 | -0.031 | 0.012 | 0.015 | -0.476 (active) | 0.243 | 0.01 | 0.041 | -0.044
COTL1 (UniProt Q14019) | 0.038 | 0.001 | -0.025 | 0.049 | -0.055 | 0.02 | -0.019 | -0.015 | -0.004 | -0.002 | -0.017 | -0.068 | 0.019 | 0.02 | 0.027 | 0.37 (active) | -0.076 | -0.019 | -0.045 | -0.007
CSNK1G3 (UniProt Q9Y6M4) | -0.025 | 0.529 (active) | 0.003 | -0.048 | -0.007 | 0.024 | 0.031 | -0.066 | 0.132 | -0.004 | -0.053 | -0.028 | – | 0.002 | 0.039 | -0.095 | 0.065 | 0.043 | 0.035 | -0.038
CNTN4 (UniProt Q8IWV2) | -0.043 | -0.154 | -0.286 | -0.341 | -0.077 | – | 0.312 | -0.039 | -0.141 | 0.237 | 0.12 | 0.03 | 0.295 | 0.024 | -0.326 | -0.474 | 0.128 | – | -0.076 | 0.094
CLIC2 (UniProt O15247) | – | -0.014 | 0.004 | 0.004 | -0.01 | 0.018 | 0.005 | 0.006 | 0.001 | -0.004 | 0.007 | -0.039 | -0.014 | -0.011 | -0.006 | -0.064 | -0.005 | 0.015 | 0 | 0.04
CYP4V2 (UniProt Q6ZWL3) | 0.157 | 0.129 | 0.058 | -0.095 | – | -0.022 | 0.02 | 0.015 | 0.015 | – | -0.021 | -0.021 | – | 0.05 | -0.12 | – | – | -0.076 | -0.17 | -0.004
CYCS (UniProt P99999) | 0.027 | 0.024 | 0 | 0.004 | -0.05 | -0.005 | 0.012 | -0.015 | 0.031 | -0.011 | -0.001 | -0.01 | 0.061 | 0.041 | 0.018 | -0.025 | 0.052 | 0.008 | -0.017 | -0.016
CSNK1D (UniProt P48730) | -0.086 | 0.494 (active) | -0.038 | -0.112 | 0.245 | -0.151 | -0.001 | -0.143 | 0.179 | -0.04 | -0.044 | -0.092 | – | -0.191 | 0.025 | – | 0.255 | -0.039 | 0.058 | –
CHMP4A (UniProt H0YIN6) | -0.077 | -0.203 | -0.253 | -0.354 | – | -0.055 | 0.33 | 0.15 | -0.159 | – | 0.049 | -0.012 | – | 0.024 | -0.495 | -0.274 | 0.158 | 0.201 | -0.088 | –
DDX4 (UniProt Q9NQI0) | 0.019 | -0.004 | 0.04 | 0.087 | 0.008 | 0.1 | – | -0.051 | -0.026 | -0.044 | -0.015 | 0.069 | -0.071 | -0.021 | 0.015 | -0.167 | 0 | -0.027 | – | -0.032
CSDE1 isoform 3 (UniProt O75534) | 0.051 | -0.331 | 0.047 | 0.019 | -0.112 | – | -0.009 | -0.137 | 0.031 | – | -0.014 | 0.05 | – | -0.193 | 0.113 | -0.064 | -0.104 | – | 0.07 | –
CSAD isoform 3 (UniProt Q9Y600) | -0.224 | – | -0.019 | -0.048 | – | – | -0.027 | -0.033 | – | – | – | 0.456 (active) | – | – | 0.001 | – | – | – | -0.003 | 0.041
CLPTM1L (UniProt Q96KA5) | – | -0.011 | 0.041 | -0.041 | 0.058 | 0.081 | -0.024 | 0.039 | -0.005 | -0.006 | 0.049 | 0.079 | 0.067 | -0.043 | 0.012 | -0.099 | 0.016 | 0.049 | -0.001 | 0.048
